Measured values reported in the supplement of paper PMC8728848.
Shown is part of a subset that was picked to be rich in the strongest signals.

Columns and labels:
Assay in all cases: glycan array binding signal (z-score within array); higher = stronger binding
Conditions in all cases: glycan notation: IUPAC condensed, linker removed
[1] = test system: Gal(b1-4)GlcNAc(b1-2)[Gal(b1-4)GlcNAc(b1-6)]Man(a1-6)[Gal(b1-4)GlcNAc(b1-2)Man(a1-3)]Man(b1-4)GlcNAc(b1-4)GlcNAc
Method in brief: (§1)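 Glycan array binding is given as a within-array Z-score, which can be read as non-binding when negative. The arrays, 3228 of them, came from the Consortium for Functional Glycomics database and were retained only where the protein sequence was available. Z-scores were averaged across arrays of the same protein sequence at different concentrations or buffers and across linkers.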

[2] = test system: Gal(b1-4)GlcNAc(b1-3)Gal(b1-4)GlcNAc(b1-3)Gal(b1-4)GlcNAc(b1-2)Man(a1-3)[Gal(b1-4)GlcNAc(b1-3)Gal(b1-4)GlcNAc(b1-3)Gal(b1-4)GlcNAc(b1-2)Man(a1-6)]Man(b1-4)GlcNAc(b1-4)GlcNAc
Method in brief: as §1

[3] = test system: Gal(b1-4)GlcNAc(b1-3)Gal(b1-4)GlcNAc(b1-3)Gal(b1-4)GlcNAc(b1-2)Man(a1-3)[Gal(b1-4)GlcNAc(b1-3)Gal(b1-4)GlcNAc(b1-3)Gal(b1-4)GlcNAc(b1-2)Man(a1-6)]Man(b1-4)GlcNAc(b1-4)[Fuc(a1-6)]GlcNAc
Method in brief: as §1

[4] = test system: Gal(b1-4)GlcNAc(b1-3)Gal(b1-4)GlcNAc(b1-3)Gal(b1-4)GlcNAc(b1-3)Gal(b1-4)GlcNAc(b1-2)Man(a1-3)[Gal(b1-4)GlcNAc(b1-3)Gal(b1-4)GlcNAc(b1-3)Gal(b1-4)GlcNAc(b1-3)Gal(b1-4)GlcNAc(b1-2)Man(a1-6)]Man(b1-4)GlcNAc(b1-4)[Fuc(a1-6)]GlcNAc
Method in brief: as §1

[5] = test system: Gal(b1-4)GlcNAc(b1-2)[Gal(b1-4)GlcNAc(b1-6)]Man(a1-6)[GlcNAc(b1-4)][Gal(b1-4)GlcNAc(b1-2)[Gal(b1-4)GlcNAc(b1-4)]Man(a1-3)]Man(b1-4)GlcNAc(b1-4)[Fuc(a1-6)]GlcNAc
Method in brief: as §1

[6] = test system: Gal(b1-4)GlcNAc(b1-3)Gal(b1-4)GlcNAc(b1-2)Man(a1-3)[Gal(b1-4)GlcNAc(b1-3)Gal(b1-4)GlcNAc(b1-2)Man(a1-6)]Man(b1-4)GlcNAc(b1-4)GlcNAc
Method in brief: as §1

[7] = test system: Gal(b1-4)GlcNAc(b1-3)Gal(b1-4)GlcNAc(b1-2)[Gal(b1-4)GlcNAc(b1-3)Gal(b1-4)GlcNAc(b1-6)]Man(a1-6)[Gal(b1-4)GlcNAc(b1-3)Gal(b1-4)GlcNAc(b1-2)Man(a1-3)]Man(b1-4)GlcNAc(b1-4)GlcNAc
Method in brief: as §1

[8] = test system: Gal(b1-4)GlcNAc(b1-2)[Gal(b1-4)GlcNAc(b1-6)]Man(a1-6)[Gal(b1-4)GlcNAc(b1-2)Man(a1-3)]Man(b1-4)GlcNAc(b1-4)[Fuc(a1-6)]GlcNAc
Method in brief: as §1

[9] = test system: Gal(b1-4)GlcNAc(b1-3)Gal(b1-4)GlcNAc(b1-3)Gal(b1-4)GlcNAc(b1-2)[Gal(b1-4)GlcNAc(b1-3)Gal(b1-4)GlcNAc(b1-3)Gal(b1-4)GlcNAc(b1-6)]Man(a1-6)[Gal(b1-4)GlcNAc(b1-3)Gal(b1-4)GlcNAc(b1-3)Gal(b1-4)GlcNAc(b1-2)Man(a1-3)]Man(b1-4)GlcNAc(b1-4)[Fuc(a1-6)]GlcNAc
Method in brief: as §1

[10] = test system: Gal(b1-4)GlcNAc(b1-3)Gal(b1-4)GlcNAc(b1-3)Gal(b1-4)GlcNAc(b1-3)Gal(b1-4)GlcNAc(b1-2)[Gal(b1-4)GlcNAc(b1-3)Gal(b1-4)GlcNAc(b1-3)Gal(b1-4)GlcNAc(b1-3)Gal(b1-4)GlcNAc(b1-6)]Man(a1-6)[Gal(b1-4)GlcNAc(b1-3)Gal(b1-4)GlcNAc(b1-3)Gal(b1-4)GlcNAc(b1-3)Gal(b1-4)GlcNAc(b1-2)Man(a1-3)]Man(b1-4)GlcNAc(b1-4)[Fuc(a1-6)]GlcNAc
Method in brief: as §1

Substance: LcI (Legionella pneumophila)
- glycan array binding signal (z-score) [1]: 0.017
- glycan array binding signal (z-score) [2]: 0.132
- glycan array binding signal (z-score) [3]: -0.212
- glycan array binding signal (z-score) [4]: 0.132

Substance: AgI/IIC123-GFP (Streptococcus mutans)
- glycan array binding signal (z-score) [1]: -0.449
- glycan array binding signal (z-score) [5]: -0.015
- glycan array binding signal (z-score) [6]: 3.9
- glycan array binding signal (z-score) [7]: -0.185

Substance: AgI/II Vhelical-GFP (Streptococcus mutans)
- glycan array binding signal (z-score) [8]: -0.078
- glycan array binding signal (z-score) [5]: -0.092
- glycan array binding signal (z-score) [9]: 0.214

Substance: Actinohivin (Actinomycete K97)
- glycan array binding signal (z-score) [9]: 0.097
- glycan array binding signal (z-score) [10]: -0.012
